Experimental data taken from article PMC4336329 (PLoS ONE, 2015).
The whole screen tested about 310,000 compounds, of which about 14,000 (4.5%) showed an effect of 50% or more. Effects have a minus sign here. What follows is part of a selection rich in strong results, with near analogues and random picks from the rest.

biological target: human ether-à-go-go-related gene (hERG) potassium channel (human, UniProt Q12809); assay: primary screen, population patch clamp on CHO cells stably expressing hERG; higher = less effect of the substance
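Further: peak tail current of the secondary pulse compared with the same well before compound.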

Sequence of human ether-à-go-go-related gene (hERG) potassium channel (Q12809 whole entry, looked up): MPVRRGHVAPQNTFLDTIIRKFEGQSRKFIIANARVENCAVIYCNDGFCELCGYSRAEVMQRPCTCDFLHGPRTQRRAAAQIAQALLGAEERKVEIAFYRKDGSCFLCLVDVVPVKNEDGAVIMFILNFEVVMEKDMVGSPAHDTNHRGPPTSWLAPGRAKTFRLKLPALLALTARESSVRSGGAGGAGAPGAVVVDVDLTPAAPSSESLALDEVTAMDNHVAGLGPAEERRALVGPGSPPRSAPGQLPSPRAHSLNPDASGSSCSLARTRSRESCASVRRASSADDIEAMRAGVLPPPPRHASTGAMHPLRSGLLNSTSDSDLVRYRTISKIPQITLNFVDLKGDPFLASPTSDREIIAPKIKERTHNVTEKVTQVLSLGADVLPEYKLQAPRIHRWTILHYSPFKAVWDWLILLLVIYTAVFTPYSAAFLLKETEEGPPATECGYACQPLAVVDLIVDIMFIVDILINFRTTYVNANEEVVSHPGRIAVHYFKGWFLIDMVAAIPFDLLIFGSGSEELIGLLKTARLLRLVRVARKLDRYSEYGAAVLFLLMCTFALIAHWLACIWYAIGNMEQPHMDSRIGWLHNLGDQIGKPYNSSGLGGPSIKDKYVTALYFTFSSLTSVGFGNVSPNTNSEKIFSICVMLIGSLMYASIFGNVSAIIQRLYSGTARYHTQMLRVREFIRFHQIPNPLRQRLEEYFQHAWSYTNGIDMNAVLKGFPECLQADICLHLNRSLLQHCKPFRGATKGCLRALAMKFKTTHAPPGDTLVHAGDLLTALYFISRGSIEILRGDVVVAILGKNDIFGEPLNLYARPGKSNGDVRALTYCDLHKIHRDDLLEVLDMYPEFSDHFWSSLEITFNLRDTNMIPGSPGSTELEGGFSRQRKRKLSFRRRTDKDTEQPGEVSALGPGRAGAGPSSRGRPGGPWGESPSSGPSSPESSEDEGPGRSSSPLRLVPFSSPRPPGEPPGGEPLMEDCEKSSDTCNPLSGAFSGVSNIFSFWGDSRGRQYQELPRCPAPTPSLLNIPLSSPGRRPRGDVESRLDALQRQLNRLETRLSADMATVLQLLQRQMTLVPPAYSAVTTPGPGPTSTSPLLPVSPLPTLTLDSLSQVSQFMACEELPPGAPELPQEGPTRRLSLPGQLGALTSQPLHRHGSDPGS

Row | SMILES | hERG current change (%, negative = inhibition) at 10uM
1 | Nc1cc(C(=O)O)c(Oc2ccc(Cl)cc2Cl)cc1C(=O)O | 7.83%
2 | C=CCN1C(=O)N/C(=C/c2ccc(C)o2)C1=O | 9.15%
3 | O=C1N(CCCCN2C(=O)C3(OCCO3)c3ccccc32)c2ccccc2C12OCCO2 | 6.9%
4 | N#CCC(=O)N/N=C/c1ccc(OCc2ccccc2)cc1 | 11.3%
5 | O=C(CSc1nnc(CNC(=O)c2ccccc2F)o1)NC1CCCC1 | 10.7%
6 | Cc1cccc(OCC(=O)N(Cc2nnc(-c3ccccc3Cl)o2)C2CC2)c1 | -54.2%
7 | O=C(N/C(=C\c1cccc([N+](=O)[O-])c1)C(=O)N1CCCCC1)c1cccs1 | 7.93%
8 | CCOC(=O)C1(CC2CC2)CCN(Cc2cnc(-c3ccc(OC)cc3)nc2)CC1 | -21.9%
9 | CCN(c1ccccc1)S(=O)(=O)c1cc(NC(=O)Nc2ccccc2C#N)ccc1Cl | -34.2%
10 | CCCCN(CCCC)CCNC(=O)CN1C(=O)COc2ccc(S(=O)(=O)N3CCC(C)CC3)cc21 | -66.5%
11 | Cc1ccc(CNS(=O)(=O)c2ccc(F)c(F)c2)n1C | 15.3%
12 | Cn1c(C(=O)NCCCN2CCCCC2)cc2sccc21 | -49%
13 | O=C(O)CSc1ncccc1C(=O)O | -53.7%
14 | Cc1ccc(NC(=O)c2ccc(OCC3CCCO3)cc2)c(C)c1 (centres unmarked) | -9.65%
15 | CCC1c2ccc(C)n2CCN1C(=O)Nc1ccccc1C(=O)OC (centres unmarked) | 6.11%
16 | Fc1cc(Br)ccc1NC(=S)NCCc1ccccc1 | -1.43%
17 | O=C(c1cc(F)ccc1F)C1CCCN(Cc2cccc(Cl)c2)C1 (centres unmarked) | 4.01%
18 | Cc1ccc(NC(=O)CC2C(=O)NCCN2C(=O)c2ccc(F)cc2)cc1 (centres unmarked) | -26.3%
19 | CCOc1ccc(CCNC(=O)C2CCCN(c3nn4c(=O)cc(C)nc4s3)C2)cc1 (centres unmarked) | -24.2%
20 | CCn1cnc2cc(NCc3cccs3)ccc21 | -15.9%
21 | COc1ccc(CN2CCN(c3ccccc3F)CC2)c(OC)c1 | -75.1%
22 | CCOC(=O)c1ccc(NC(=O)CN2C(=O)C(C)SC(C)C2=O)cc1 (centres unmarked) | 8.95%
23 | O=C(NCC1CCCO1)c1cccc(Oc2ccccc2)c1 (centres unmarked) | -37.5%
